{
  "source": "PubChem BioAssay AID1508600",
  "about": "(Functional Genomics Laboratory (NCATS/FGL), 2020)",
  "note": "Among all 53,000 sequences or so, about 3,700 (7%) were called active. This is one part of a sample in which actives are shown more often than they occur.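 The calls were made as follows: active = gene knockdowns whose robust z-score for IL-1 alpha signal is at least 2 or at most -2, so actives lie on both sides; inactive = the rest.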",
  "data": [
    {"assay": "Components of the Cytosolic LPS Sensing Pathway: Gene Identification via Genome-wide siRNA Screen;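 also: robust z of the log signal after scaling to non-targeting control siRNA wells of the plate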", "details": "RAW264.7 macrophages, IL-1a HTRF, actives lie on both sides, screened at 100 nM (by protocol), cells primed 5 h with Pam3CSK4 first", "outline": "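RAW264.7 mouse macrophages reverse-transfected with single siRNAs (100 nM final) for 48h, primed with Pam3CSK4 for 5 hours, then transfected with LipidA for 24 hour. Supernatant IL-1a read by HTRF; values normalized to negative-control median, log-transformed robust z-scores.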", "values": [
      {"sequence": "GGAGAAAGUCAAGACCCUCTT against Jund", "z-score": "0.473 (inactive)"},
      {"sequence": "GGAGAGCUGCAUGAUUUCATT against Efcab2", "z-score": "3.67 (active)"},
      {"sequence": "GGAUCUCACAGUGAAGAAGTT against Krba1", "z-score": "0.392 (inactive)"},
      {"sequence": "GGUGCUGAAUUUGAUCAAGTT against Rpa2", "z-score": "1.83 (inactive)"},
      {"sequence": "GGGAAUCAAAGGCUUUGGGTT against Ms4a1", "z-score": "-1.15 (inactive)"},
      {"sequence": "GGUUUUUCUAAGAGAACGGTT against Rnft1", "z-score": "-0.558 (inactive)"},
      {"sequence": "GGCCUCCUAUAGACGGGAUTT against Vdac3", "z-score": "2.49 (active)"},
      {"sequence": "GCGUAUAGGUGAUGUACAGTT against Smad3", "z-score": "2.28 (active)"},
      {"sequence": "GCACGAUGUACCUGAAUCUTT against Ifitm5", "z-score": "0.387 (inactive)"},
      {"sequence": "GGAAGAUUAUAUUGAGAGATT against Bnip3", "z-score": "1.11 (inactive)"},
      {"sequence": "CCUGGAGAUCCCUCACUUUTT against Olfr1351", "z-score": "1.39 (inactive)"},
      {"sequence": "CCCUUUCGAGGUGGUAAAATT against Slc25a21", "z-score": "0.11 (inactive)"},
      {"sequence": "GCAUAAAGCACCCGGAGAGTT against Zbtb32", "z-score": "-1.53 (inactive)"},
      {"sequence": "GGUGCUGGACAAAUUGAGATT against Cgas", "z-score": "-0.189 (inactive)"},
      {"sequence": "CCGGCUUAUGCUCAACUUCTT against Bpifb1", "z-score": "0.29 (inactive)"},
      {"sequence": "GCCUCGAUUCACCAAGUGUTT against Ghr", "z-score": "-0.663 (inactive)"},
      {"sequence": "GGAAUCUCGGAGGAAAACUTT against Hyou1", "z-score": "1.99 (inactive)"},
      {"sequence": "GGCAUGCUUGGCUUAUUUGTT against Kcnk4", "z-score": "0.0317 (inactive)"},
      {"sequence": "GCAAGUCGAGGUAGAUUGCTT against Rap1a", "z-score": "0.515 (inactive)"},
      {"sequence": "GGAUUUACCUUACAAAAGUTT against Aff2", "z-score": "0.578 (inactive)"},
      {"sequence": "CCUAAGAGAUAAGAGCACCTT against Ppa2", "z-score": "0.381 (inactive)"},
      {"sequence": "GGCAGUAUCAAAGAAAUUGTT against Rps6ka3", "z-score": "3.43 (active)"},
      {"sequence": "GGAUCUUCUCUGCCUAUAUTT against Arpc1b", "z-score": "-1.42 (inactive)"},
      {"sequence": "GCUCUUGUUAUUUACGUCGTT against Lgi1", "z-score": "0.478 (inactive)"},
      {"sequence": "CCGAGAACUACCUGUGUAATT against Unc119b", "z-score": "0.266 (inactive)"},
      {"sequence": "GGAGCUGCUGUUAAUUCCATT against Col5a3", "z-score": "1.3 (inactive)"},
      {"sequence": "GGGUCCUCUGAAAGUUACCTT against Fndc5", "z-score": "0.497 (inactive)"},
      {"sequence": "GGGACACCCUUUGAAGAUGTT against Ube2b", "z-score": "-0.314 (inactive)"},
      {"sequence": "GCCCUUGAAGAUUUGAGGUTT against Cops8", "z-score": "0.00555 (inactive)"},
      {"sequence": "GGAGUGUGUGCUUUUAAAATT against Rabggta", "z-score": "0.248 (inactive)"},
      {"sequence": "GGAUUCACGUAAGAUUGACTT against Prl6a1", "z-score": "0.0592 (inactive)"},
      {"sequence": "GUGUAUGCGCUGAUCCUAUTT against 1700020N01Rik", "z-score": "0.181 (inactive)"},
      {"sequence": "CCUCUACAUCAGAGUAUGATT against Defb21", "z-score": "2.22 (active)"},
      {"sequence": "GGUCUUACCUUUUGAAAAATT against Mtbp", "z-score": "0.0999 (inactive)"},
      {"sequence": "GGAACCAAUCAGUUGGUUATT against Taf7", "z-score": "0.395 (inactive)"},
      {"sequence": "CCGAUGACAAUCGGCCCUUTT against Gja8", "z-score": "0.74 (inactive)"},
      {"sequence": "GGAGAAGGUCGAAAAGCCUTT against Rybp", "z-score": "-2.01 (active)"},
      {"sequence": "GGGACAUAUUGUUUCCCUUTT against Tmco5b", "z-score": "0.777 (inactive)"},
      {"sequence": "GGUCAGGUCUUUUUAUACATT against Zfp354a", "z-score": "2.56 (active)"},
      {"sequence": "AAAGGACUGCCUAAGACAATT against Vmn1r203", "z-score": "-0.921 (inactive)"},
      {"sequence": "CCUUGUGCCAAAUACUUCATT against Inava", "z-score": "-0.00772 (inactive)"},
      {"sequence": "CCAAGAAUGCCCAGCAAGUTT against E4f1", "z-score": "2.39 (active)"},
      {"sequence": "GGUCCUUGCAUUUCAUCAATT against A630005I04Rik", "z-score": "1.6 (inactive)"},
      {"sequence": "GGGAGCAUUUCCUUAUACUTT against Tpmt", "z-score": "0.67 (inactive)"},
      {"sequence": "GGUCAUGGGACAGCAAAUGTT against Tmco6", "z-score": "-1.67 (inactive)"},
      {"sequence": "CCGGGUCAGGACAAUUCAUTT against Hsd17b1", "z-score": "1.87 (inactive)"},
      {"sequence": "GGGUGUGCUUCAUAUCAAATT against 2210407C18Rik", "z-score": "0.812 (inactive)"},
      {"sequence": "GGUGUGGAGUAUGUAUGCUTT against Aplp1", "z-score": "-1.11 (inactive)"},
      {"sequence": "CGUGGUAGACACUGUGGUATT against Plin1", "z-score": "1.61 (inactive)"},
      {"sequence": "GGCAGAGAAAAGGACCUUUTT against Mcts2", "z-score": "-1.32 (inactive)"},
      {"sequence": "UGGGCCUUGUAGGCUUCAUTT against Rell2", "z-score": "2.3 (active)"},
      {"sequence": "GCCUCUAUAUCUUUCACUGTT against Olfr1209", "z-score": "-2.16 (active)"},
      {"sequence": "GCGGAAAGGCCAAACGAUUTT against Inhbb", "z-score": "-0.734 (inactive)"},
      {"sequence": "CGAAGAUAAUUAUGGAGCCTT against Fat4", "z-score": "0.548 (inactive)"},
      {"sequence": "GCACCUGGGCCUUUGAAUATT against Hes2", "z-score": "-0.754 (inactive)"},
      {"sequence": "GCUCACAGCAGCAUUUUACTT against 1700034H15Rik", "z-score": "-2.48 (active)"},
      {"sequence": "GCUGUACGUUUGCACAUUCTT against Rc3h1", "z-score": "-2.87 (active)"},
      {"sequence": "GGUGGUUUAAGAAAUCAAATT against Dolpp1", "z-score": "0.34 (inactive)"},
      {"sequence": "CCGAAGUCAAUGAAGCUCUTT against Gcsh", "z-score": "-2.13 (active)"},
      {"sequence": "GGCAUUGGAAUAAAAUUUGTT against Rfk", "z-score": "0.267 (inactive)"},
      {"sequence": "GGACUUUCGUCGUACUCGUTT against Terf1", "z-score": "-1.73 (inactive)"},
      {"sequence": "GGUGGACAAGCAAGUCUAGTT against Ube2o", "z-score": "1.97 (inactive)"},
      {"sequence": "GCAAUGAGUACUAUCAUACTT against Gnal", "z-score": "-2.71 (active)"},
      {"sequence": "GCUGGAUAGCUAAAAUGAUTT against Gimap5", "z-score": "-0.0294 (inactive)"},
      {"sequence": "GCCAAUGAGAGUAGGAAAGTT against Elovl3", "z-score": "1.43 (inactive)"},
      {"sequence": "GGCUGAACAAGAGAAACCATT against Ppdpf", "z-score": "-2.49 (active)"},
      {"sequence": "GGCAUCUUCGAAAAAUGAUTT against Reck", "z-score": "-0.552 (inactive)"},
      {"sequence": "GCGACUAGUAGUGCAUGAATT against Wdr13", "z-score": "-0.434 (inactive)"},
      {"sequence": "CGACAGAGGAAAACAUAAATT against St13", "z-score": "-2.55 (active)"}
    ]}
  ]
}
